# Most compounds without a hit are left out; they make up all but 1.6% or so of the library.
# KCNQ2 block: KCNQ2 (rat) channel inhibition; CHO-K1 KCNQ2, FluxOR thallium flux, 20 min; hits give low values; AID 2156; B-score at 10 µM; actives 1.1% (n = 310,000); O88943;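 active = fluorescence ratio B-score at most minus 3 library SDs, with starting brightness B-score within 2 library SDs, cut at about -5.5 in these data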
# KCNQ2 enhance: KCNQ2 (rat) channel potentiation; CHO-K1 KCNQ2, FluxOR thallium flux fluorescence; hits give high values; B-score at 10 µM; O88943; actives 0.54% (n = 310,000);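 active = fluorescence ratio B-score at least 3 SD of library B-scores, with initial fluorescence B-score within 3 of them, cut at about 5.3 in these data; same plate scores as AID 2156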;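 note: B-score of peak minus minimum over baseline fluorescence ratio after K+ and Tl+ stimulus; positive B-score means potentiation of KCNQ2 with more thallium influx and brighter signal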
# Kir21 confirm: confirmation of mouse Kir2.1 potassium channel inhibitors; shares compounds with KCNQ2 enhance; Kir2.1-expressing cells, FluxOR thallium flux fluorescence; hits give low values; Tl flux remaining, % of negative control (hits give low values), % at 10 µM; actives 41% (n = 2,300); AID 2032;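 active = Primary-screen hit whose thallium flux fell at least 3 control SD below untreated wells in both duplicates, with normal baseline fluorescence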;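 note: 0% = blank wells without stimulus and 100% = stimulated no-compound controls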
# HEK293 ctr: counter-screen for Kir2.1 inhibitors: effect in parental HEK293 cells | FluxOR signal as % of negative control (100 = no effect), % at 10 µM | actives 19% (n = 2,300) | FluxOR thallium flux fluorescence; 0% = unstimulated blank wells | shares compounds with KCNQ2 enhance;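 active = dye signal at least 3 control SD above or below untreated wells in both duplicates, raw fluorescence within 3, either direction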;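 note: percent is based on the flux ratio of peak minus minimum fluorescence over baseline F0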
# CHO-K1 Tl ctr: counter-screen for KCNQ2 potentiators: effect in parental CHO-K1 cells; activity increase over 3SD of controls, % at 10 µM; actives 43% (n = 1,200); shares compounds with KCNQ2 enhance; AID 2282; FluxOR thallium flux fluorescence; zero = vehicle mean+3SD, 100% = vehicle-minus-blank window;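 active = signal rise of at least 3 SD above the untreated control mean, in both duplicate wells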;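 note: counter screen of KCNQ2 potentiator hits so any rise reflects channel-independent effects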
# KCNQ1 sel pot: human KCNQ1 counter-target activity of KCNQ2 potentiators | shares compounds with KCNQ2 enhance | CHO KCNQ1 stable, FluxOR thallium flux fluorescence; beyond 3SD, as % of vehicle-control signal | activation over 3SD threshold, % at 10 µM | actives 28% (n = 1,200) | AID 2283;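 active = fluorescence ratio rise of at least 3 SD of vehicle wells above their mean, in both replicate wells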;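 note: 0% = vehicle mean plus 3 SD and 100% = vehicle minus unstimulated blank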
# KCNQ2 pot confirm: rat KCNQ2 channel potentiator confirmation; shares compounds with KCNQ2 enhance; CHO-KCNQ2 cells, FluxOR thallium flux fluorescence; potentiation, less the hit threshold, % at 10 µM; actives 68% (n = 1,200); AID 2287;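 active = fluorescence ratio rising 3 SD or more over the vehicle control mean in both replicates, plus primary screen hit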;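 note: peak minus minimum thallium fluorescence divided by baseline after K/Tl stimulus; 0% = vehicle mean plus 3 SD and 100% = vehicle minus unstimulated blank difference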
# Kir2-1 sel: tests whether KCNQ2 potentiators also affect mouse Kir2.1. shares compounds with KCNQ2 enhance. HEK293 Kir2.1, FluxOR thallium flux fluorescence. activity over 3SD threshold, % at 10 µM. actives 2% (n = 1,200). AID 2345;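 active = fluorescence ratio rise of at least 3 SD above the vehicle-control mean, seen in both replicates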;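 note: 0% = vehicle mean plus 3 SD and 100% = vehicle minus no-stimulus blank window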
# KCNQ2 W236L MoA: KCNQ2 potentiators acting on retigabine-insensitive rat KCNQ2 W236L mutant; shares compounds with KCNQ2 enhance; CHO KCNQ2-W236L, automated patch clamp current; current increase over 3SD of negative controls (%), hits give high values, % at 25 µM; actives 10% (n = 940); AID 2558;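 active = current increase at least 3 SD of the untreated controls above them in both duplicate recordings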
# Target sequence (O88943 whole entry W236L, looked up): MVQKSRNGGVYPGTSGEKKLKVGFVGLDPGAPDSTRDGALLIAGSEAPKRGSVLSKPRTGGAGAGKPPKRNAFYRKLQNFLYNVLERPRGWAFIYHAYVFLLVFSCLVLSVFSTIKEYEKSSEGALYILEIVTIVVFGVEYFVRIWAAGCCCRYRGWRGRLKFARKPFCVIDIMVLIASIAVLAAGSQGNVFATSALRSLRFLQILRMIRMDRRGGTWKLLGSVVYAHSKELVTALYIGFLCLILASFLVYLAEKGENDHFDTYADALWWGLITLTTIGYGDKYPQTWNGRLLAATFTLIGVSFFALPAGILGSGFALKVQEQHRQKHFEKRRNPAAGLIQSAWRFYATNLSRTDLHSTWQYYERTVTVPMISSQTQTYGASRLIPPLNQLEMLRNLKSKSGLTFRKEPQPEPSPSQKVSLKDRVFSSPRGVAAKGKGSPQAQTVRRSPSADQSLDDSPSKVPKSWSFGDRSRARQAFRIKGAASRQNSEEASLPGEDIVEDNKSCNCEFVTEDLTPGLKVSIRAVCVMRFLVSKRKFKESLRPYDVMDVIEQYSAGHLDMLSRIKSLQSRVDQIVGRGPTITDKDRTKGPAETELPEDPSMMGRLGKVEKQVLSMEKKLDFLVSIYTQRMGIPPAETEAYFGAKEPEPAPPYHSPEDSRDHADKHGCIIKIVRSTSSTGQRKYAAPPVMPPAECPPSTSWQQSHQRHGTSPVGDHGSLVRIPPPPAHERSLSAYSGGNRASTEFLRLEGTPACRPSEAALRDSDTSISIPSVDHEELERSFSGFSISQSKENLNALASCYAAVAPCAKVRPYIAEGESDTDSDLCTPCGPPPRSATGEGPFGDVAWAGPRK
# * hit, by the source's call; i = inactive; . = no result given.
SMILES,KCNQ2 block,KCNQ2 enhance,Kir21 confirm,HEK293 ctr,CHO-K1 Tl ctr,KCNQ1 sel pot,KCNQ2 pot confirm,Kir2-1 sel,others
O=C(Oc1ccccc1)N1CCN(C(=O)c2ccco2)CC1,i,.,.,.,.,.,.,.,
Cc1ccc(C(=O)Nc2cccc3ccccc23)cc1,i,0.99,.,.,.,.,.,.,
CC(Oc1ccc(Cl)cc1Cl)C(=O)N(C)c1ccccc1 (centres undefined),i,.,50.5%*,i,.,.,.,.,
NS(=O)(=O)c1ccc(NC(=O)COC(=O)c2cnccn2)cc1,i,.,.,.,.,.,.,.,
O=C(Nc1ccc(Cl)cc1F)C1CC1c1ccccc1 (centres undefined),i,7.21*,i,i,-12.3,28.2*,18.7*,-31.4,KCNQ2 W236L MoA=i
CC(C)c1ccc(C2NC(=O)c3ccccc3O2)cc1 (centres undefined),i,.,.,.,.,.,.,.,
CCn1cc(CN2CCC(n3nccc3NC(=O)c3ccc4c(c3)OCO4)CC2)c(C)n1,i,1.31,.,.,.,.,.,.,
COc1cc(CN(C)c2ncnc3sccc23)ccc1OC(F)F,i,1.87,.,.,.,.,.,.,
Cc1ccc(-c2nc(CSCC(=O)N3CCN(c4ccccn4)CC3)c(C)o2)cc1,i,.,.,.,.,.,.,.,
CSC(=S)N/N=C/c1ccccc1,i,9.34*,i,218.5%*,-7.1,9.4*,7.4*,-42.0,KCNQ2 W236L MoA=i
O=C(NC(=S)Nc1cccc(C(F)(F)F)c1)c1csnn1,i,17.5*,i,442.0%*,-17.5,-11.1,80.4*,-16.9,KCNQ2 W236L MoA=i
CCn1cc(C(=O)N(C)CC(OC)OC)c(=O)c2cc(S(=O)(=O)N3CCOCC3)ccc21,i,0.05,.,.,.,.,.,.,
C[C@@H]1CN(C(=O)c2nc3ccc(Cl)cn3c2CNCC[C@@H]2C[C@@H]3C=C[C@H]2C3)C[C@H](C)O1,i,.,.,.,.,.,.,.,
O=C(Nc1ccc(F)cc1)N1CCN(C(=O)C2CCCO2)CC1 (centres undefined),i,0.42,.,.,.,.,.,.,
Cc1cccc(NS(=O)(=O)c2ccc(C(=O)NCCCN3CCCC3=O)cc2)c1C,i,2.02,.,.,.,.,.,.,
O=C(O/N=C/c1ccc(Br)cc1)c1ccc(F)cc1,i,.,.,.,.,.,.,.,
CCCCn1c(-c2ccccc2)cnc1SCC(=O)NCCc1ccc(OC)c(OC)c1,i,.,56.0%*,i,.,.,.,.,
COc1ccc(-c2cc(C(=O)Nc3cc(C)on3)c3ccccc3n2)c(OC)c1,i,.,.,.,.,.,.,.,
CCCCCCCOC(=O)C[N+](C)(C)CCOC1CC2CCC1(C)C2(C)C (centres undefined),i,.,15.5%*,i,.,.,.,.,
CCCNC(=O)C1CCC(CNS(=O)(=O)c2ccc3c(c2)N(C(C)=O)CCO3)CC1 (centres undefined),i,.,.,.,.,.,.,.,
CC1CCCCN1C(=O)CSc1nc2cc3c(cc2c(=O)n1Cc1ccc2c(c1)OCO2)OCO3 (centres undefined),i,.,.,.,.,.,.,.,
NC(=O)c1ccsc1NC(=O)CS(=O)(=O)c1ccc(F)cc1,i,3.32,.,.,.,.,.,.,
CCOCCCn1c(C)nc2c(c1=O)c1nc3ccccc3nc1n2-c1ccc(C)cc1,i,.,.,.,.,.,.,.,
Cc1ccccc1C(=O)N1CCN(CCNC(=O)C(=O)Nc2ccc(Br)cc2)CC1,i,.,.,.,.,.,.,.,
CC(OC(=O)Cc1c(F)cccc1Cl)C(=O)NC1(C#N)CCCCC1 (centres undefined),i,.,.,.,.,.,.,.,
SMILES,KCNQ2 block,KCNQ2 enhance,Kir21 confirm,HEK293 ctr,CHO-K1 Tl ctr,KCNQ1 sel pot,KCNQ2 pot confirm,Kir2-1 sel,others
COc1ccc(CCN=C(C)c2cc(C)c(C)cc2O)cc1OC,i,0.03,.,.,.,.,.,.,
Cc1ccc(N=C2CCCCCN2C)c(C#N)c1,i,.,.,.,.,.,.,.,
CC(=O)Nc1cccc(NC(=O)C(C)N2c3cccc4cccc(c34)S2(=O)=O)c1 (centres undefined),i,0.02,.,.,.,.,.,.,
C/C(=C/CCC(C)[C@H]1CC[C@@]2(C)C3=C(CC[C@]12C)[C@@]1(C)CCC(=O)C(C)(C)[C@@H]1CC3)C(=O)O (some centres undefined),i,21.4*,i,i,1.4*,-11.0,-26.1,-33.0,
CN(C)C(=O)N1CCC(C(=O)N2CCCC(C(=O)c3cccc4ccccc34)C2)CC1 (centres undefined),i,1.12,.,.,.,.,.,.,
O=S(=O)(NCc1csc(-c2cccs2)n1)c1cccc(C(F)(F)F)c1,i,0.03,42.0%*,i,.,.,.,.,
CN1CCC(NCCC(c2ccc(F)cc2)c2ccc(Cl)cc2)CC1 (centres undefined),i,.,55.5%*,i,.,.,.,.,
Cc1nnnn1CC(=O)Nc1cccc([N+](=O)[O-])c1,i,.,.,.,.,.,.,.,
Cc1cc(C)c(OCCNCc2ccccc2)c(C)c1,i,.,.,.,.,.,.,.,
Cc1oc(-c2ccccc2F)nc1CS(=O)CC(=O)NCc1ccc(F)cc1 (centres undefined),i,0.63,.,.,.,.,.,.,
CCC(O)(CC)C(=O)N(Nc1ccc(C)cc1)c1ccc(C)cc1,i,5.58*,i,i,-6.4,-4.4,-1.2,-42.0,KCNQ2 W236L MoA=37.1%*
CCS(=O)(=O)N1CCC(C(=O)Oc2ccc(Cl)cc2)CC1,i,.,.,.,.,.,.,.,
Cc1cc(N=Cc2cc(Br)ccc2O)no1,i,9.12*,i,i,-17.5,-7.0,0.8*,-21.7,KCNQ2 W236L MoA=i
OCc1cc(C(O)CNCCCCCCOCCCCc2ccccc2)ccc1O (centres undefined),i,0.73,31.5%*,i,.,.,.,.,
COc1cc(S(=O)(=O)Nc2cccnc2)ccc1Cl,i,.,.,.,.,.,.,.,
CCCN1C(=O)/C(=C/c2ccc(C)s2)NC1=S,i,14.7*,i,216.5%*,-5.9,-12.5,66.1*,-31.9,KCNQ2 W236L MoA=i
CC(C)CCN1CCC(n2nccc2NC(=O)c2ccc3c(c2)OCO3)CC1,i,.,.,.,.,.,.,.,
O=C(Cc1ccc(Cl)c(Cl)c1)Nc1ccccc1N1CCOCC1,i,0.67,.,.,.,.,.,.,
CCN(CC(=O)Nc1ccccc1C(F)(F)F)C(=O)Cc1ccccc1,i,.,.,.,.,.,.,.,
COc1cccc(CC(=O)Nc2cc(C(F)(F)F)ccc2N2CCCC2)c1,i,5.37*,i,i,-14.7,-21.9,-0.8,-32.5,KCNQ2 W236L MoA=i
CCCCOCCCNC(=O)c1ccc2c(c1)OCO2,i,6.52*,i,i,1.4*,-13.9,-26.0,-37.5,
CCc1noc(C)c1C(=O)NNC(=O)c1ccccc1F,i,.,.,.,.,.,.,.,
